Screens from PubChem BioAssay.
Compounds with a hit are over-represented: about 1.2% of the library has one in this group of screens.
RGS4-Gao reg = human RGS4-Galphao interaction regulation. P09471. Multiplexed bead flow cytometry, RGS4-Galphao binding; actives lie on both sides. binding response (% of control), % at 10 µM. 220,000 tested, 0.33% active. AID 1415; in the data active = binding response below about 49% or above about 150%; inactive = in between;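 also: fluorescent Galphao activated with aluminum fluoride binding bead-coupled RGS4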
Target sequence (P09471 whole entry, looked up): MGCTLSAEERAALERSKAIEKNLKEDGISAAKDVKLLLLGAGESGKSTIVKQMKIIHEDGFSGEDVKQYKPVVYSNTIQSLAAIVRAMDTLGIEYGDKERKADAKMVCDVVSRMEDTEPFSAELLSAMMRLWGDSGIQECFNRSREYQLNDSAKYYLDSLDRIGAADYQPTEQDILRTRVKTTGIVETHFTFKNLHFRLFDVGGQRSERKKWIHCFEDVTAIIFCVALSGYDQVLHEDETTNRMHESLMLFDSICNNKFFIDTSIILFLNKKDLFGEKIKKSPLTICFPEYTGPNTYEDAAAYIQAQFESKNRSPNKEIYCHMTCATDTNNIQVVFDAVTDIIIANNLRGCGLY
Avidin fluor = avidin bead compound fluorescence profile | fluorescence (KMESF) at 10 µM | AID 1775 | 220,000 tested, 0.38% active | Avidin beads, compound fluorescence 488/530 nm, flow cytometry; hits give high values; in the data active = fluorescence above about 47
RGS16-Gao = RGS16-Galphao interaction regulator (human); binding response (% of control), % at 10 µM; 220,000 tested, 0.38% active; O15492+P09471; bead-based flow cytometry RGS16-Galphao binding, fluorescence; actives lie on both sides;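 also: Galphao activated by GDP with aluminum fluoride before binding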
Target sequence (O15492 whole entry, looked up): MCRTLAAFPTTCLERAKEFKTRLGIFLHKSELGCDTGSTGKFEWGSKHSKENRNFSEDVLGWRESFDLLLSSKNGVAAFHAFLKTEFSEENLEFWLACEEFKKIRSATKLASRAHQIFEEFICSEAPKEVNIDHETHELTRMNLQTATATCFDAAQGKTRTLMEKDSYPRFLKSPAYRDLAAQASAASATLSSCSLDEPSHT
Target sequence (P09471 whole entry, looked up): as the sequence (P09471 whole entry, looked up) above
GSH fluor = GSH bead compound fluorescence profile; 190,000 tested, 0.25% active; fluorescence (KMESF) at 10 µM; GSH beads flow cytometry, compound fluorescence 488/530 nm; hits give high values; AID 1776; in the data active = fluorescence above about 89;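 also: glutathione beads carrying GST-tagged Bcl family fusion proteins plus one bare bead set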
RGS7-Gao = regulators of human RGS7-Galphao interaction; Multiplexed bead flow cytometry, RGS7-Galphao binding; actives lie on both sides; binding response (% of control), % at 10 µM; 220,000 tested, 0.35% active; AID 1439; in the data active = binding response below about 49% or above about 150%; inconclusive = no clear call, values can overlap the other calls; inactive = in between;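 also: fluorescent Galphao held in activated GDP-AlF4 state binding bead-coupled RGS7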
RGS8-Gao reg = human RGS8-Galphao interaction regulation. P09471. AID 1423. multiplexed bead flow cytometry, RGS8-Galphao binding; actives lie on both sides. 220,000 tested, 0.34% active. response (percent of control binding), % at 10 µM; in the data active = response below about 60% or above about 140%; inactive = in between;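 also: Galphao activated as the GDP aluminium fluoride complex binding bead-coupled RGS8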
RGS4-Gao HTS = RGS4-Galphao interaction regulator (human); AID 1504; shares compounds with RGS16-Gao; multiplexed bead flow cytometry, RGS–Galpha-o binding; 1,600 tested, 99% active; RGS4–Galpha-o binding response, % at 10 µM;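 also: fluorescently labeled Galpha-o bound to GDP with aluminium fluoride binding biotinylated RGS beads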
Avidin counter = interferes with biotinylated probe binding to avidin beads. shares compounds with RGS16-Gao. 1,700 tested, under 10 active. streptavidin beads, fluorescein-biotin binding, flow cytometry. inhibition, % at 10 µM. AID 1783;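 active = inhibition above 50%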;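 also: median green fluorescence of gated singlet beads compared with DMSO control wells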
RGS8-Gao single = confirmation of regulators of human RGS8-Galphao interaction. 1,700 tested, 3% active. binding response (% of control), % at 10 µM. shares compounds with RGS16-Gao. bead-based flow cytometry RGS8-Galphao binding, fluorescence; actives lie on both sides; in the data active = binding response below about 72% or above about 130%; inactive = in between;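 also: Galphao activated as GDP AlF4 complex before binding bead RGS8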
RGS7-Gao confirm = RGS7-Galphao interaction regulation, single point confirmation. shares compounds with RGS16-Gao. bead-based flow cytometry RGS7-Galphao binding; actives lie on both sides. response (percent of control binding), % at 10 µM. 1,700 tested, 7.8% active; in the data active = response below about 75% or above about 130%; inactive = in between;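 also: fluorescent Galphao activated with GDP and aluminum fluoride binding bead-coupled RGS7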
RGS16-Gao conf = RGS16-Galphao interaction regulation, single point confirmation. shares compounds with RGS16-Gao. bead-based flow cytometry, RGS16-Galphao binding; actives lie on both sides. response (% of control binding), % at 10 µM. 1,700 tested, 4% active. AID 1838; in the data active = response below about 74% or above about 130%; inactive = in between;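 also: Galphao activated as the GDP aluminium fluoride complex binding bead-coupled RGS16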
RGS4-Gao confirm = RGS4-Galphao interaction regulation, single point confirmation; binding response (% of control), % at 10 µM; 1,700 tested, 4% active; AID 1840; RGS4-Galphao binding, multiplexed bead flow cytometry; actives lie on both sides; shares compounds with RGS16-Gao; in the data active = binding response below about 74% or above about 130%; inactive = in between
RGS19-Gao single = confirmation of regulators of human RGS19-Galphao interaction. shares compounds with RGS16-Gao. bead-based flow cytometry RGS19-Galphao binding; actives lie on both sides. AID 1841. 1,700 tested, 5% active. response (percent of control binding), % at 10 µM; in the data active = response below about 50% or above about 160%; inactive = in between
Of the large screens only hits and unclear results are named; the others gave an inactive call (follow-up assays come after a bar, where shown); [ ] = dose if it differs, or a comment. Unless noted, no rule for the calls is given here.

Cc1cccc2sc(NC(=O)c3ccc(Cl)s3)nc12	none
CCOc1ccc(-n2c(C)nc3cc(C(=O)NCCCN4CCOCC4)ccc32)cc1	none
CCSc1ccccc1C(=O)NCc1cccnc1	RGS8-Gao reg 59.0 | RGS4-Gao HTS 94.1 | Avidin counter inactive | RGS8-Gao single inactive | RGS7-Gao confirm 67.4 | RGS16-Gao conf inactive | RGS4-Gao confirm 73.5 | RGS19-Gao single inactive
COC(=O)c1sc(NC(=O)C2CCCO2)c(C(=O)OC)c1C (stereo unspecified)	none
Cc1c(NC(=O)CSc2nnc(COc3ccccc3)n2-c2ccccc2)c(=O)n(-c2ccccc2)n1C	Avidin fluor 141, RGS7-Gao 171[activator] | RGS4-Gao HTS 114
CCCCn1c(/N=C/c2ccc3c(c2)OCO3)nc2ccccc21	none (no result: RGS4-Gao reg, Avidin fluor, RGS16-Gao, RGS7-Gao, RGS8-Gao reg) | Avidin counter inactive | RGS8-Gao single inactive | RGS7-Gao confirm inactive | RGS16-Gao conf inactive | RGS4-Gao confirm inactive | RGS19-Gao single inactive
CCOc1cccc2cc(C(C)=O)oc12	RGS4-Gao reg 11, RGS16-Gao 5.6, RGS7-Gao 10, RGS8-Gao reg 11 (no result: Avidin fluor) | Avidin counter inactive | RGS8-Gao single inactive | RGS7-Gao confirm inactive | RGS16-Gao conf inactive | RGS4-Gao confirm inactive | RGS19-Gao single inactive
CC1CCN(S(=O)(=O)c2cccc(C(=O)Oc3ccc([N+](=O)[O-])cc3)c2)CC1	RGS16-Gao 24.0 | RGS4-Gao HTS 96.7 | Avidin counter inactive | RGS8-Gao single inactive | RGS7-Gao confirm inactive | RGS16-Gao conf inactive | RGS4-Gao confirm inactive | RGS19-Gao single inactive
O=C(Nc1ccc(C2=NCCN2)cc1)c1ccc(C(=O)Nc2ccc(C3=NCCN3)cc2)c(Cl)c1	RGS4-Gao reg 199[activator], RGS7-Gao inconclusive, RGS8-Gao reg 143[activator] (no result: GSH fluor) | Avidin counter inactive | RGS8-Gao single inactive | RGS7-Gao confirm inactive | RGS16-Gao conf inactive | RGS4-Gao confirm inactive | RGS19-Gao single inactive
CCOc1ccccc1NC(=O)Nc1ccc(Br)cn1	none
CSc1ccc(C(=O)C2CCCN(C(=O)c3ccc4c(c3)no[n+]4[O-])C2)cc1 (stereo unspecified)	RGS7-Gao inconclusive (no result: GSH fluor)
CCOc1ccc(NC(=O)COC(=O)CCS(=O)(=O)c2ccc(C)cc2)cc1	none
Cc1nn(Cc2ccccc2)c(Cl)c1/C=C1\NC(=S)NC1=O	none
COc1cc(/C=N/NC(=O)c2ccc(-n3cccc3)cc2)ccc1O	RGS4-Gao reg 16, RGS7-Gao 16, RGS8-Gao reg 14 | Avidin counter inactive | RGS8-Gao single inactive | RGS7-Gao confirm inactive | RGS16-Gao conf inactive | RGS4-Gao confirm inactive | RGS19-Gao single inactive
CN1C(N)=NC(=O)/C1=C/c1ccccc1F	none
Cc1ccc(S(=O)(=O)/N=C2/C=C(Sc3ncn[nH]3)C(=O)c3ccccc32)cc1	RGS16-Gao 15.2 | RGS4-Gao HTS 86.5
NC(CC(=O)O)c1ccc(Br)cc1 (stereo unspecified)	RGS16-Gao 179[activator] | RGS4-Gao HTS 107 | Avidin counter inactive | RGS8-Gao single inactive | RGS7-Gao confirm inactive | RGS16-Gao conf inactive | RGS4-Gao confirm inactive | RGS19-Gao single inactive
CC(=O)N(c1ccccc1C)C1CCCC1	none
Cn1ccnc1C(=O)c1cc(SCC(=O)NCc2ccccc2)nc2ccccc12	none
C=CCNc1nc(Nc2ccccc2F)nc(OCC)n1	none
Cc1ccc(C(C(=O)NC(C)(C)C)N(Cc2ccccc2)C(=O)c2snc(C(N)=O)c2N)o1 (stereo unspecified)	Avidin fluor 128, RGS7-Gao 161[activator] | RGS4-Gao HTS 110 | Avidin counter inactive | RGS8-Gao single inactive | RGS7-Gao confirm inactive | RGS16-Gao conf inactive | RGS4-Gao confirm inactive | RGS19-Gao single inactive
CC1CC(=O)Nc2ccccc2N1C(=O)Nc1ccc(F)cc1 (stereo unspecified)	none (no result: RGS4-Gao reg, Avidin fluor, RGS16-Gao, GSH fluor, RGS7-Gao) | Avidin counter inactive | RGS8-Gao single inactive | RGS7-Gao confirm inactive | RGS16-Gao conf inactive | RGS4-Gao confirm inactive | RGS19-Gao single inactive
O=C(Cn1nnc2ccccc21)OCC(=O)c1ccc(Cl)cc1	RGS7-Gao inconclusive (no result: GSH fluor)
CN(C)S(=O)(=O)c1ccc(C(=O)OCCn2cnc3c2c(=O)n(C)c(=O)n3C)cc1	none
CCSc1nnc(Nc2ccccc2)s1	RGS4-Gao reg 14.6, RGS16-Gao 20.6, RGS7-Gao 24.8, RGS8-Gao reg 41.9 | Avidin counter inactive | RGS8-Gao single inactive | RGS7-Gao confirm inactive | RGS16-Gao conf inactive | RGS4-Gao confirm inactive | RGS19-Gao single inactive
O=C(NC1CCCCC1)N(C1=NCCCCC1)c1ccc(Br)cc1	none
Cc1cc(OCC(=O)Nc2ccc(F)c(F)c2)nc(C(C)C)n1	RGS4-Gao reg -21, RGS16-Gao -13, RGS7-Gao 2.3, RGS8-Gao reg 34 | Avidin counter inactive | RGS8-Gao single inactive | RGS7-Gao confirm inactive | RGS16-Gao conf inactive | RGS4-Gao confirm inactive | RGS19-Gao single inactive
CCCCC(=O)OCC(=O)c1cc(C)n(-c2c(C)n(C)n(-c3ccccc3)c2=O)c1C	none
CCN(CC)CC(=O)n1c2c(c3ccccc31)CCCC2	RGS16-Gao -99.6 | RGS4-Gao HTS 81.1 | Avidin counter inactive | RGS8-Gao single inactive | RGS7-Gao confirm inactive | RGS16-Gao conf inactive | RGS4-Gao confirm inactive | RGS19-Gao single inactive
